Values joined by “and” are separate entries in the source; they are usually repeats but may differ in a detail not shown here. Equal entries are not always repeated. Out of some 360,000 compounds screened, about 2,800 (0.78%) were called active. Cut-off read from the data, not from the text of the source: active = inhibition above about 26%; inactive = the rest. The sample as a whole holds a higher share of actives than the screen did. More than one record can exist for a structure, and the calls need not agree.
Tested on: Nicotinate-nucleotide adenylyltransferase NadD (Staphylococcus aureus N315)
Assay: inhibitors of S. aureus NadD, primary screen, biochemical, colorimetric, uHTS (AID 602399)
Conditions: purified NadD enzyme, colorimetric absorbance read-out; at 20 µM; stronger effect = higher value

Row | Structure (SMILES) | inhibition
1 | C[C@H](NC(=O)CC[C@H]1O[C@@H](n2ccc(=O)[nH]c2=O)[C@H](O)[C@@H]1O)c1cccc2ccccc12 | -3.28% (inactive)
2 | CC(C)(C)NC(=O)C(c1ccncc1)N(C(=O)CNC(=O)c1ccco1)c1ccc2c(c1)OCO2 (stereo unspecified) | -2.29% (inactive)
3 | C#CCOCCOCCOCCNc1nc(N2CCN(C(=O)CCCCCCCCCCNC(=O)Cn3cc(CCCCCN)nn3)CC2)nc(N2CCN(C(=O)CCCCCCCCCCNC(=O)[C@H](CO)n3cc(CCCSC)nn3)CC2)n1 | 46.8% (active)
4 | Cc1c(CCC(=O)N[C@@H](CC(C)C)C(=O)O)c(=O)oc2c(C)c3oc4c(c3cc12)CCCC4 | -0.714% (inactive)
5 | CCOC(=O)c1cn(CC)c2cc(F)c(F)cc2c1=O | -0.618% (inactive)
6 | Cc1cc(C)c(S(=O)(=O)NN=C2c3ccccc3[C@H]3Cc4csc[n+]4[C@@H]23)c(C)c1 | 44% (active)
7 | NS(=O)(=O)c1ccc(NS(=O)(=O)/C=C/c2ccccc2)cc1 | -1.06% (inactive)
8 | Cc1ccc2cccc(O)c2[n+]1[O-] | -2.68% (inactive)
9 | Cc1ccc(NS(=O)(=O)c2cc3c(cc2Br)NC(=O)CO3)cc1C | -3.42% (inactive)
10 | Cc1ccc(S(=O)(=O)c2cc3c(=O)n4cccc(C)c4nc3n(CCc3ccccc3)c2=N)cc1C | -1.62% (inactive)
11 | C[C@H]1CN([C@@H](C)CO)C(=O)c2cc(-c3ccccc3F)cnc2O[C@H]1CN(C)C(=O)C1CCOCC1 | -1.92% (inactive)
12 | CCCn1c(C)cc(-c2csc(NC(=O)CCc3nc4ccccc4c(=O)[nH]3)n2)c1C | 47.6% (active)
13 | Oc1ccccc1C1=NN(c2ccccc2)C(c2ccccc2)C1 (stereo unspecified) | -11.2% (inactive)
14 | Cc1cc(C)c(-c2csc(NC(=O)CCCc3nc4ccccc4c(=O)[nH]3)n2)c(C)c1 | 21.6% (inactive)
15 | Cc1[nH]c(N)nc(=S)c1CCCNc1ccccc1 | 4.24% (inactive)
16 | CN(c1ccccn1)c1ncnc2[nH]ncc12 | -2.6% (inactive)
17 | CCOc1ccc(C(=O)Nc2cccc(SC)c2)cc1 | -7.85% (inactive)
18 | CC(=O)C1=C(C)NC(C)=C(C(C)=O)C1c1cn(-c2ccccc2)nc1-c1cccs1 | 11.6% (inactive)
19 | C=CCOc1cccc(C2C(C(=O)c3ccc(C)o3)=C(O)C(=O)N2c2nnc(C)s2)c1 (stereo unspecified) | 12.2% (inactive)
20 | Cc1cccn2c(=O)c3cc(C#N)c(=NC(=O)c4cccnc4)n(CC4CCCO4)c3nc12 (stereo unspecified) | 0.191% (inactive)
21 | CCc1ccc(OCC(=O)NCC(c2ccc(Cl)cc2)N2CCCCC2)cc1 (stereo unspecified) | -9.2% (inactive)
22 | O=C(COC(=O)c1cc(=O)[nH]c2ccccc12)NCc1cccc(Cl)c1 | 0% (inactive)

Row | Structure (SMILES) | inhibition
23 | O=C1N(Cc2ccc3c(c2)OCO3)c2ccccc2C1(O)c1c[nH]c2ccccc12 (stereo unspecified) | 34.1% (active)
24 | COc1ccc(OC)c(C(=O)c2coc3ccc(OC)cc23)c1 | -4.74% (inactive)
25 | CCCNC(=O)C1CC(=O)N(c2ccc(OCc3ccccc3)cc2)C1 (stereo unspecified) | 0.155% (inactive)
26 | COc1ccc(NC(=O)C2CCC(CNc3c(N4CCCCC4)c(=O)c3=O)CC2)c(OC)c1 (stereo unspecified) | 1.77% (inactive)
27 | CCCN(c1ccc(C(C)C)cc1)S(=O)(=O)c1c(C)[nH]c(=O)[nH]c1=O | 6.85% (inactive)
28 | Cc1[nH]c2ccccc2c1SCC(=O)Nc1nccs1 | -2.1% (inactive)
29 | O=C(O)CCCC(=O)N1N=C(c2ccco2)CC1c1ccco1 (stereo unspecified) | 2.35% (inactive)
30 | COc1cc(-c2nnc(Cn3cc(C(F)(F)F)ccc3=O)o2)cc(OC)c1OC | -3.86% (inactive)
31 | Cc1ccc(NC(=O)N2CCC(c3nc4c(nnn4Cc4c(F)cccc4Cl)c(=O)[nH]3)CC2)cc1 | 22.9% (inactive)
32 | O=C(COC(=O)c1cc(=O)[nH]c2ccccc12)Nc1nc(-c2cccc(Br)c2)cs1 | 42.5% (active)
33 | Fc1ccc2c(c1)C(c1cccnc1)=NNC(c1cccs1)=N2 | -1.68% (inactive)
34 | CCC(=C/c1sc2ccc3ccccc3c2[n+]1C)/C=C1\Sc2ccc3ccccc3c2N1C | 38.9% (active)
35 | Cc1cccc(C)c1-n1nnnc1C1(C)CCC(=O)N1CCOc1ccccc1 (stereo unspecified) | -5.82% (inactive)
36 | COC(=O)c1ccc2nc(-c3ccccc3)c(Cc3ccc(OC)cc3C)n2c1 | 10.9% (inactive)
37 | O=c1[nH]c(CSc2ncc(-c3ccc(F)cc3)n2Cc2ccco2)nc2ccccc12 | 1.31% (inactive)
38 | Oc1oc(-c2ccccc2Br)nc1/C=N/c1ccccn1 | -8.02% (inactive)
39 | Cn1c2ccccc2c(=O)c2c(=O)n(Cc3ccco3)c(COc3ccccc3)nc21 | 42.5% (active)
40 | c1ccc2c(c1)OCCOCCOCCO2 | 1.98% (inactive)
41 | COc1ccc2c(-c3ccccc3)cc(SCC(=O)N(C)C3CCS(=O)(=O)C3)nc2c1 (stereo unspecified) | -1.73% (inactive)
42 | O=C(NC(=O)N1CCSCC1)c1c(Cl)cccc1Cl | 17.8% (inactive)
43 | COc1ccc(Cl)cc1S(=O)(=O)N1CCC(O)(c2ccc(Cl)cc2)CC1 | -4.67% (inactive)
44 | COc1ccc([N+](=O)[O-])cc1C1NN=C(c2cccc3ccccc23)S1 (stereo unspecified) | 17.6% (inactive)

Row | Structure (SMILES) | inhibition
45 | Cc1ccc(NC(=O)c2sc3nc(N)c(C#N)cc3c2N)cc1 | 12.7% (inactive)
46 | C(=C\c1ccccc1)/CSc1nnc(-c2cccnc2)n1Cc1ccco1 | 14.6% (inactive)
47 | CCCCN(C=O)c1c(CC)nc2c(OCc3ccccc3C(=O)OC)cccn12 | 3.2% (inactive)
48 | COc1ccc(C2(CNC(=O)C(c3ccccc3)c3ccccc3)CCOCC2)cc1OC | -2.03% (inactive)
49 | CCn1c(SCC(=O)Nc2ccc(C)cc2)nc2nc3c(cc2c1=O)CCCC3 | 8.14% (inactive)
50 | CCC(c1nnnn1Cc1ccco1)N(Cc1cc2cc(OC)ccc2[nH]c1=O)C1CCCCC1 (stereo unspecified) | 31.2% (active)
51 | CCOc1ccc(NS(=O)(=O)c2ccc(C(=O)NCC3CCCO3)cc2)cc1 (stereo unspecified) | -1.46% (inactive)
52 | CN(C)c1ccc(/C=N/NC(=O)c2ccc(Cn3cc(Br)cn3)o2)cc1 | 4.66% (inactive)
53 | CC(C)c1nc(CNC(=O)CC2C(=O)NCCN2Cc2ccoc2)cs1 (stereo unspecified) | 0.09% (inactive)
54 | O=C1/C(=C/c2ccc(F)cc2)SC(=S)N1NS(=O)(=O)c1ccccc1 | 5.39% (inactive)
55 | COc1cccc(-n2c(=S)sc3c(=O)n(-c4ccccc4OC)c(SCC4OCCO4)nc32)c1 | -4.72% (inactive)
56 | CCOc1ccc(CCN2C(=O)C(=O)N([C@@H](CC(C)C)CN3CCC[C@H]3CN3C(=O)C(=O)NC[C@@H]3Cc3ccccc3)C[C@@H]2CC(C)C)cc1 | 28.4% (inactive)
57 | C/C=C(/C)C(=O)OC1Cc2c(ccc3ccc(=O)oc23)OC1(C)C (stereo unspecified) | -4.64% (inactive)
58 | COC(=O)CCCC1=CC2=CC(=O)C(C)(OC(=O)c3cccs3)C(=O)C2=CN1c1cccc(C#N)c1 (stereo unspecified) | 10.8% (inactive)
59 | O=C(NC(Cc1c[nH]c2ccccc12)C(=O)N/N=C/c1ccc(Br)cc1)c1cccs1 (stereo unspecified) | 32% (active)
60 | CCOc1ccc2nc(NCCNC(=O)C(C)(C)C)c(C)cc2c1 | -13.1% (inactive)
61 | C=CCCC(=O)Nc1nc(C)c(-c2csc(Nc3ccc(Cl)cc3)n2)s1 | 12.2% (inactive)
62 | COc1ccc(C2=NN(C(=O)CSc3nc(=O)n4ccc(C)cc4n3)C(c3ccc(C)cc3)C2)cc1 (stereo unspecified) | 36.1% (active)
63 | Cc1nn(-c2ccccc2)c(C)c1/C=N/NC(=O)CSc1nc2ccccc2c(=O)n1-c1ccccc1 | 30.2% (active)
64 | CCC(C)N(C(=O)COC(=O)C1C(C(=O)OC)=C(C)NC(C)=C1C(=O)OC)C1CCS(=O)(=O)C1 (stereo unspecified) | 1.18% (inactive)
65 | COc1ccc(NS(=O)(=O)c2ccc(NC(=O)C(C)(C(F)(F)F)C(F)(F)F)cc2)nn1 | 8.48% (inactive)
66 | c1ccc2c(c1)OC1OC2Oc2ccccc21 | -4.86% (inactive)

Row | Structure (SMILES) | inhibition
67 | FC(F)(F)C1CCCN(c2nsc3ccccc23)C1 (stereo unspecified) | 34.7% (active)
68 | C=CCN1C(=O)C(O)(CC(=O)c2ccccn2)c2ccccc21 (stereo unspecified) | 13.4% (inactive)
69 | COc1ccc(-c2nc3cnccn3c2NC2CCCCC2)cc1-c1cccc(Cl)c1 | 33.8% (active) and 14.3% (inactive)
70 | Cn1c(CCN2CCCCCC2)nc2cc(NC(=O)Nc3ccccc3)ccc21 | 31.5% (active)
71 | Nc1ncnc2c1cnn2C1CC(O)C(CO)O1 (stereo unspecified) | 4.49% (inactive)
72 | COc1ccc(-c2nc3cc(C)ccn3c2NC2CCCCC2)cc1SC1CCCCC1 | 17% (inactive) and 21% (inactive)
73 | COCCNC(=O)Cn1cc2c(n1)CCCCC2 | 4.24% (inactive)
74 | Cc1ccc(/C=C/C(=O)O)cc1S(=O)(=O)N1CCC(Cc2ccccc2)CC1 | -2.42% (inactive)
75 | O=C(Nc1ccc(Br)cn1)C1CCN(S(=O)(=O)c2cccs2)CC1 | -7.26% (inactive)
76 | Cc1ccc(NS(=O)(=O)c2ccc(N/N=C/c3ccccc3OCC(=O)O)c([N+](=O)[O-])c2)c(C)c1 | 37.4% (active)
77 | FC(F)(F)c1ccnc(Oc2ccc(C3=NCCS3)cc2)c1 | -2.78% (inactive)
78 | Cn1c(N)c(C(=O)COC(=O)c2cccc(S(=O)(=O)N3CCOCC3)c2)c(=O)n(C)c1=O | -4.47% (inactive)
79 | CCn1c(SCC(=O)N/N=C/C=C/c2ccccc2[N+](=O)[O-])nnc1-c1ccccc1 | 5.92% (inactive)
80 | O=Nc1c(O)cc(O)c2ccccc12 | -0.774% (inactive)
81 | COc1cccc(CN(C)CC(=O)Nc2sc3c(c2C#N)CCC3)c1 | -5.48% (inactive)
82 | COc1ccccc1-n1c(=S)[nH]c2c(sc(=S)n2-c2ccc(C)cc2C)c1=O | 26.4% (active)
83 | CCn1cc(C(=O)NCCCN2CCCCCC2)c(=O)c2cc(S(=O)(=O)N3CCc4ccccc4C3)ccc21 | 25.6% (active)
84 | COc1cc(CNC2CCCC2)c(Br)cc1OCc1ccccc1 | -2.14% (inactive)
85 | COc1ccc(OC)c(/C=N/NC(=O)CSc2nnc(C)n2-c2ccccc2)c1 | 4.2% (inactive)
86 | O=C1CCCN2N=C(SCC(=O)Nc3ccc(Br)cc3)SC2=N1 | 0% (inactive)
